Among all 71,000 compounds or so, about 1,300 (1.8%) were called active. Calls come from the whole dose curve. Shown is part of a subset that was picked to be rich in actives.
Potency is the fitted concentration of half-maximal effect.

The target in the assay is Beta-lactamase (Escherichia coli (strain K12)) (UniProt P00811). Description: Promiscuous and Specific Inhibitors of AmpC Beta-Lactamase (assay without detergent). For activity change, negative = inhibition: % of control where 0% means no effect. The following applies: AmpC nitrocefin hydrolysis, absorbance 480 nm, no detergent; series mostly up to 28.7 µM; activity change, negative = inhibition: at the top concentration. The protocol: NIH Molecular Libraries Screening Centers Network [MLSCN]
Beta-lactamase (Escherichia coli (strain K12)), sequence (P00811 whole entry, looked up): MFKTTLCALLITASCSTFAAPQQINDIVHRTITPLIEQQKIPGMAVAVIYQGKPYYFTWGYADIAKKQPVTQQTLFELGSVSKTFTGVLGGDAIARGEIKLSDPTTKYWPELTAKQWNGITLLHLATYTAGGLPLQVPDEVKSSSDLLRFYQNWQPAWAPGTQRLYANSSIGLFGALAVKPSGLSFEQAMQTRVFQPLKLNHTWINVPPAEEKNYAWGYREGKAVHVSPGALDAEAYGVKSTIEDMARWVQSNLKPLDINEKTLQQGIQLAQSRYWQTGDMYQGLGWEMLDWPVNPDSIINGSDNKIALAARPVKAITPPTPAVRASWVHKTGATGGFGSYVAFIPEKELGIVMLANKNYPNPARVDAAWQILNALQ
NIH Chemical Genomics Center [NCGC]
PI Name: Shoichet, Brian K.
This aggregation profiling approach exploits the sensitivity of aggregate formation to detergent. Inhibition of b-lactamase is measured in the presence and absence of 0.01% Triton X-100. See Pubchem assay "Promiscuous and Specific Inhibitors of AmpC Beta-Lactamase (assay with detergent)" for related screen. Compounds that inhibit only in the absence of detergent are considered likely promiscuous aggregators.
A screen of 1,030 compounds was performed in Brian Shoichet's lab in 96-well format. AmpC activity was measured by following the absorbance at 480 nm. Nitrocefin is a chromogenic substrate: while nitrocefin is yellow (lmax 390 nm), the product of its hydrolysis is red (lmax 486 nm, 17,000 M-1). AmpC beta lactamase was provided by Brian Shoichet and Brian Feng, UCSF.
NCGC Assay Protocol Summary:
20 mM phosphate buffer, pH 7.0
Triton X-100: No Detergent screen: 0.0001%, Detergent screen: 0.01%.
Buffer in columns 3 and 4 as negative control (no enzyme).
5.3 nM AmpC in columns 1, 2, 5-48. Titration of UCSF compound 9 control (from 10 mM, then 1:2) pin-transferred to column 2. Column 1 is neutral (100% activity).
Six uL of reagents were dispensed to 1536-well Greiner black clear bottom plates. Compounds and controls (23 nL) were transferred via Kalypsys PinTool. The plates were incubated for 15 min at room temperature, and then 2 uL of 800 uM solution of nitrocefin was added to start the reaction. The plates were immediately transferred to and read every 20 seconds for 4 min on ViewLux (Perkin-Elmer) High-throughput CCD imager using 480 nm absorbance protocol. During dispense, reagent bottles were kept submerged into 4 deg C water bath.
Keywords: NIH Roadmap, MLSCN, MLI, MLSMR, qHTS, NCGC, AmpC Beta-Lactamase, Aggregation.
Take `O=C(CN1C(=O)C2C3C=CC(C3)C2C1=O)NCCc1ccccc1Cl` (stereo not given): the “activity change, negative = inhibition” value is 1.2% (inactive).
Take `Cc1nc2ccc(S(=O)(=O)NC(C(=O)N3CCCCCC3)C(C)C)cc2s1` (stereo not given): the Potency is 3.98 µM [single pt active] (active).
In the case of `Cc1ccc(C2CC(c3cccc(C)c3)n3nc(N)nc3N2)cc1` (stereo not given), the Potency is 3.98 µM [single pt active] (active).
On to `Cc1ccc2nc(NC(=O)C3CCN(S(=O)(=O)c4ccc5c(c4)oc(=O)n5C)CC3)sc2c1`, for which the Potency was 3.98 µM [single pt active] (active).
For the compound `O=C(COC(=O)c1ccc(Oc2ccccc2)cc1)Nc1nnc(-c2ccccc2)o1`, the Potency was 15.8 µM (active).
As for `Cc1cccc(CSc2nnc(Cn3c(=O)sc4ccccc43)n2C)c1`, the “activity change, negative = inhibition” value is 38.5% (inactive).
On to `Cc1ccccc1CSc1nnc(Cn2c(=O)sc3ccccc32)n1C`, for which the “activity change, negative = inhibition” value is 32.6% (inactive).
With `C=CCn1c(C)cc(C(=O)CN2C(=O)c3ccccc3C2=O)c1C`, the “activity change, negative = inhibition” value is 5.1% (inactive).
In the case of `COc1ccc(CC(=O)Nc2ccc(-c3nnc(-c4ccccc4)o3)cc2)cc1`, the “activity change, negative = inhibition” value was 8.9% (inactive).
The same measure, in the same setting: then `CCOc1ccc(Cn2nnc(C(=O)Nc3ccc(OC)cc3OC)c2N)cc1`, with 15% (inactive).
Turning to `Cc1cc(N2C(=O)C(=O)/C(=C(/O)c3ccc(Cl)cc3)C2c2cccc(Br)c2)no1` (stereo not given), the “activity change, negative = inhibition” value is -9% (inactive).
Consider `CN(c1ccccc1)c1ccc(/C=c2\s/c(=C(/C#N)C(=O)C(C)(C)C)n(Cc3ccco3)c2=O)cc1`, for which the Potency is 10 µM (active).
`CC(C)(C)NC(=O)NC(=O)COC(=O)Cn1c(C(F)(F)F)nc2ccccc21`: the “activity change, negative = inhibition” value was 24% (inactive).
For `O=C(Cn1c(=S)nc2ccccn21)N1CCc2ccccc2C1`, the “activity change, negative = inhibition” value is 3.2% (inactive).
`COc1ccccc1NC(=O)C1=C(C)Nc2ncnn2C1c1ccc(C)o1` (stereo not given): the “activity change, negative = inhibition” value is 2.7% (inactive).
The same measure, in the same setting: the same measure for `CCCS(=O)(=O)N1CCCC(C(=O)NCc2ccco2)C1` (stereo not given): -0.5% (inactive); for `COC(=O)c1sc(NC(=O)c2ccc(OC)cc2OC)nc1C`: 16.1% (inactive).
As to `O=C(NCc1ccc2c(c1)OCO2)C1CCCN(S(=O)(=O)c2cccs2)C1` (stereo not given), the Potency was 3.98 µM [single pt active] (active).
For `CC(C)(Cc1c[nH]c2ccc(Cl)cc12)NCCOc1ccccc1OCC1CC1`, the Potency is 20 µM [single pt active] (active).
For the compound `Cc1ccc(C(=O)OCC(=O)NCc2ccc3c(c2)OCO3)s1`, the “activity change, negative = inhibition” value was -2.6% (inactive).
On the same count and under the same terms, then `O=C(CCN1C(=O)C2C3C=CC(C3)C2C1=O)Nc1ccccc1F` (stereo not given), with 2.3% (inactive).
Turning to `CCN1CCN(Cc2c(O)ccc3c(=O)c(-c4ccc(OC)c(OC)c4)c(C(F)(F)F)oc23)CC1`, the “activity change, negative = inhibition” value was 51.9% (inactive).
As for `COc1ccc(Cl)cc1NC(=O)c1oc(C)nc1C`, the “activity change, negative = inhibition” value is 22.7% (inactive).
Regarding `CCOC(=O)NCc1ccc2c(c1)OCO2`, the “activity change, negative = inhibition” value was -7.3% (inactive).
As for `C=CCSc1nnc(Cn2c(=O)sc3ccccc32)n1C`, the Potency is 3.98 µM [single pt active] (active).
In the case of `CC1CCN(c2oc(-c3ccccc3F)nc2C#N)CC1`, the “activity change, negative = inhibition” value is 11.5% (inactive).
Still for that read-out and setting: the same measure for `COCc1cc(C)nc(SCC(=O)Nc2cccc(C)c2)c1C#N`: -7.6% (inactive); for `O=CN1CCN(C2CC(=O)N(c3ccc4c(c3)OCO4)C2=O)CC1` (stereo not given): 1.1% (inactive).
On the same count and under the same terms, then `O=C(CN1C(=O)c2ccccc2S1(=O)=O)N1CCc2ccccc21`, with -13.7% (inactive); and `Cc1noc(C)c1C(=O)NC(C)c1ccc2c(c1)OCO2` (stereo not given), with -5.3% (inactive); and `CCOc1ccc(-n2c(SC(C)C(=O)OC)nc3c(c2=O)SCC3)cc1` (stereo not given), with 47.2% (inactive).
Turning to `CC(=O)c1c(O)c(C)c(O)c(Cc2c(O)c3c(c(C(=O)/C=C\c4ccccc4)c2O)OC(C)(C)C=C3)c1O`, the Potency was 12.6 µM (active).
With `CS(=O)(=O)N(CC(=O)N1CCN(Cc2ccc3c(c2)OCO3)CC1)c1ccc2c(c1)OCO2`, the “activity change, negative = inhibition” value is 68.3% (inactive).
Take `CCN(CC)C(=O)CSc1nnc(-c2cccc(OC)c2)o1`: the “activity change, negative = inhibition” value is 25.2% (inactive).
The same measure, in the same setting: the same measure for `O=C1CC2(CCCCC2)Oc2ccc(OCC(=O)N3CCOCC3)cc21`: 54.1% (inactive); for `Clc1ccc(C2CC(c3cccs3)n3ncnc3N2)cc1Cl` (stereo not given): 96.9% (inactive).
As to `O=C(NCc1ccco1)c1cc(-c2cccnc2)nc2ccc(Cl)cc12`, the “activity change, negative = inhibition” value was 110% (inactive).
Take `COc1ccccc1NC(=O)C1=C(C)Nc2nnnn2C1c1cccc(Br)c1` (stereo not given): the “activity change, negative = inhibition” value is 12.1% (inactive).
Take `CCOC(=O)N1CCN(C(=O)c2cc3c(-c4ccc(Cl)cc4)nn(C)c3s2)CC1`: the Potency is 2.51 µM [single pt active] (active).
Regarding `COc1cccc(NC(=O)C2CCCN2C(=O)OCc2ccccc2)c1` (stereo not given), the “activity change, negative = inhibition” value is 9.3% (inactive).
Take `COc1ccccc1N1CCN(C(=O)c2cc3c(-c4ccc(Cl)cc4)nn(C)c3s2)CC1`: the “activity change, negative = inhibition” value was 2.6% (inactive).
`CCc1nnc(NC(=O)CSc2nnc(COc3ccc(C#N)cc3)n2-c2ccccc2)s1`: the “activity change, negative = inhibition” value was 49% (inactive).
Take `CCCc1nnc(NC(=O)CN2C(=O)c3ccccc3S2(=O)=O)s1`: the “activity change, negative = inhibition” value is -10.1% (inactive).
Take `FC(F)Oc1ccccc1C1CC(c2ccc(Br)s2)Nc2ncnn21` (stereo not given): the “activity change, negative = inhibition” value is 66.8% (inactive).
With `Cc1nc(N2CCN(c3ncccn3)CC2)c2oc3ccccc3c2n1`, the “activity change, negative = inhibition” value was 56.3% (inactive).
For the compound `Fc1cccc(/C=N\N=C/c2cccc(F)c2)c1`, the “activity change, negative = inhibition” value was 11.7% (inactive).
For the compound `CCOC(=O)N1CCC(C(N)=O)CC1`, the “activity change, negative = inhibition” value was -4.6% (inactive).
Take `CCOC(=O)N1CCC(Nc2c(NCCN3CCN(c4cccc(Cl)c4)CC3)c(=O)c2=O)CC1`: the Potency was 3.98 µM [single pt active] (active).
With `CN1CCC2(CC1)NC(=O)NC2=O`, the “activity change, negative = inhibition” value was -9.4% (inactive).
Still for that read-out and setting: then `O=c1cc(Cn2nnc(-c3ccc(Cl)cc3)n2)nc2sccn12`, with 40% (inactive).

Source of the values: PubChem BioAssay AID585 (National Center for Advancing Translational Sciences (NCATS), 2007).
